High-throughput results from PubChem BioAssay.
The entries come from a sample that favours hits as a whole.
HIV RNase H inh-1 = blocks HIV-1 RNase H cleavage of RNA/DNA duplex; P04585; hit rate 1.9% among 65,000; inhibition, % at 10 µM; RT-RNase H RNA/DNA duplex cleavage, fluorescence; in the data active = inhibition above about 50%
HIV RNase H inh-2 = confirmation of HIV-1 reverse transcriptase RNase H inhibitors. shares compounds with HIV RNase H inh-1. AID 651. hit rate 39% among 1,000. Recombinant RT RNase H, fluorescent RNA/DNA duplex cleavage. inhibition, % at 10 µM; in the data active = inhibition above about 48%
An asterisk follows results filed as active; ? = inconclusive.

SMILES | HIV RNase H inh-1 | others
O=C(Nc1ccc(-c2noc(COc3ccccc3Cl)n2)cc1)c1ccco1 | 2
CCN(CC)c1ccc(-c2nn3c(-c4cccnc4)nnc3s2)cc1 | -58
Cc1sc2nc(SCC(=O)NCc3ccco3)n(CCc3ccccc3)c(=O)c2c1C | 82* | HIV RNase H inh-2=59*
C=CCn1c(Cc2cccs2)nnc1SCC(=O)Nc1ccc(OC)cc1 | -29
O=C(NCc1ccc(N2CCCC2=O)cc1)Nc1cccc(Cl)c1 | -13
COc1cccc2c1OC1(C)CC2NC(=O)N1c1cccc(C(=O)Nc2ccc3c(c2)OCCO3)c1 (stereo not given) | 1
COc1cccc(OC)c1OCC(C)CNCC1CCCO1 (stereo not given) | -8
CCOc1ccc(-c2nnc(N(CC)C(=O)C3CCC3)s2)cc1 | 66* | HIV RNase H inh-2=1
Cc1onc(COc2ccccc2O)c1Br | -18
CCn1c(C(=O)NCc2cccnc2)cc2sc(Cl)cc21 | -1
Fc1ccc2c(c1)nnn2C1CCN(Cc2ccccc2)CC1 | -11
O=C1CCN(C(=O)c2ccccc2)C2CCCCC12 (stereo not given) | -3
O=c1c2[nH]c3ccc(F)cc3c2ncn1CCN1CCN(Cc2ccccc2)CC1 | -32
Cc1cc(C(=O)OCC(=O)Nc2cc(C(F)(F)F)ccc2N2CCOCC2)c(C)o1 | -11
CCSc1nnc(NC(=O)c2cnccn2)s1 | 3
S=C(c1ccc(-c2cccc(Cl)c2)o1)N1CCOCC1 | 85* | HIV RNase H inh-2=1
CCOC(=O)c1[nH]c(C)c(C(=O)c2cc(F)ccc2F)c1C | -86
CCOC(=O)Cc1nc2ccccc2[nH]1 | 3
COC(=O)C(C)Sc1nnc(Cc2cc(=O)[nH]c(=O)[nH]2)n1-c1ccc(OC)cc1 (stereo not given) | -13
CCOC(=O)c1cnc2sc3c(n2c1=O)CCCC3 | 8
COc1ccc(-c2cc(C(=O)Nc3c(C)nn(Cc4ccc(Cl)cc4)c3C)no2)cc1 | 62* | HIV RNase H inh-2=-6
CCCCNC(=O)NS(=O)(=O)c1ccc(NS(=O)(=O)c2ccccc2)cc1 | -12
Cc1cc2oc(=O)cc(CN3CCC(C)CC3)c2c(C)c1Cl | -7
CCc1nnc(NS(=O)(=O)c2ccc(N3C(=O)C4CC=C(Cl)CC4C3=O)cc2)s1 (stereo not given) | 6
Cc1cc(NC(=O)CSc2nc(C3CCCCC3)nc3ccccc23)no1 | 9
SMILES | HIV RNase H inh-1 | others
C=CCOC(=O)c1sc(N2C(=O)c3oc4ccccc4c(=O)c3C2c2ccco2)nc1C (stereo not given) | 36
COCCNC(=O)C(C)OC(=O)c1cc2occc2n1C (stereo not given) | 2
COC(=O)c1c(C(=O)OC)c2ccncn2c1Cl | -2
Cc1ccc(NC(=O)c2cc(NC(=O)c3ccco3)ccc2N2CCOCC2)cc1 | 10
CCOC(=O)C1C(=O)NC(SCC(N)=O)=C(C#N)C1c1ccccc1OCC (stereo not given) | 66* | HIV RNase H inh-2=-1
CCC1Oc2ccc(C)cc2N(Cc2cccc(C)c2)C1=O (stereo not given) | 0
Cn1c(=O)c2c(ncn2CC(=O)N2CCN(c3ccc(F)cc3)CC2)n(C)c1=O | -7
O=C(/C=N/O)NCc1ccncc1 | -4
O=C(OCc1nnc(-c2ccccc2)o1)c1ccc2c(c1)OCCO2 | -38
Cn1cc(C(=O)NCCN2CCN(c3ccccc3F)CC2)c2c3ccccc3n(C)c2c1=O | 0
Cc1ccc2nc3c(cc(C(N)=S)c(=N)n3CCCOC(C)C)c(=O)n2c1 | 1
Cc1nnc(SC(=O)N2c3ccccc3Sc3ccccc32)s1 | -50
N#Cc1ccc(OCc2nnc(SCC(=O)N3CCCc4ccccc43)n2-c2ccccc2)cc1 | 88* | HIV RNase H inh-2=49
Cc1cc(NC(=O)COC(=O)COc2ccc3c(c2)CCC3)no1 | -15
COc1cccc(-c2nc(-c3ccccc3)no2)c1 | -17
O=C(CSc1ncn[nH]1)Nc1ccc(Cl)c(Cl)c1 | -15
CCN(CC)CCCN(Cc1cc2cc3c(cc2[nH]c1=O)OCCO3)C(=O)Nc1ccc(F)cc1 | 6
COc1ccc(NC(=O)c2oc3ccccc3c2NC(=O)c2ccco2)c(OC)c1 | 8
CCC1Oc2ccccc2N(CC(=O)Nc2ccc(OC)cc2OC)C1=O (stereo not given) | -8
COc1ccc(OC)c(NC(=O)c2cc(-c3ccc(C)cc3O)n[nH]2)c1 | 76* | HIV RNase H inh-2=13
CCCCCCC(=O)N(O)C1CC(=O)N(Cc2ccccc2)C1=O (stereo not given) | 66* | HIV RNase H inh-2=32
COc1ccc(S(=O)(=O)N2CCCCC2)cc1C(C)C | -89
COc1cccc(-n2c(C)nnc2SCC(=O)Nc2ccccc2N2CCOCC2)c1 | -6
CCOc1ccc2[nH]c(=O)c(CN(Cc3ccc(F)cc3)C(=O)c3ccco3)cc2c1 | 42
CCCCn1c(SCC(=O)OCC)nc2c1c(=O)[nH]c(=O)n2C | 68* | HIV RNase H inh-2=64*
SMILES | HIV RNase H inh-1 | others
COc1ccccc1N1C(=O)CC(Sc2ncccc2C(=O)O)C1=O (stereo not given) | 14
CC1Oc2ccccc2N(Cc2ccccc2Cl)C1=O (stereo not given) | -26
CCc1ccccc1N1C(=O)C2CC(C)=C(C)CC2C1=O (stereo not given) | -2
Cn1c(N2CCOCC2)nc(-c2ccccc2)c1-c1ccccc1 | -22
COC(=O)c1ccc(=O)n(Cc2ccco2)c1 | -17
O=C1NCCCC2c3cc(O)c4ccccc4c3OC12N1CCCCC1 (stereo not given) | 52* | HIV RNase H inh-2=15
COc1ccc2c(C=Nc3c(C)n(C)n(-c4ccccc4)c3=O)c(O)n(Cc3ccco3)c(=O)c2c1 | 15
COc1ccccc1Cn1c2nc3ccccc3nc2c2c(=O)n(CC(C)C)cnc21 | -5
COc1ccc(N2CCN(CCNC(=O)c3c(C)cc(=O)oc3C)CC2)cc1 | 19
COCCCNC(=O)c1ccccc1SC | 1
CC1(c2cccs2)CC(c2cccs2)=C(C#N)C(=O)N1 (stereo not given) | -21
CC(=O)Nc1ccc(Cl)cc1C(=O)O | -3
COC(=O)c1ccc(S(=O)(=O)NCCSc2nnc3c4ccccc4n(C)c3n2)cc1 | -24
O=C(CN1CCN(c2ncccn2)CC1)Nc1ccccc1-n1cccc1 | -13
Oc1ccc(N=Cc2ccc(O)c(O)c2)cc1 | 50
CCCc1cc(C(=O)Nc2sc3c(c2C#N)CCC3)no1 | 61* | HIV RNase H inh-2=70*
O=C(c1ccccc1)N(Cc1ccc2c(c1)OCO2)Cc1nc2ccccc2c(=O)[nH]1 | -2
CCOC(=O)C(C(C)=O)c1c(Br)c(O)c(O)c2c(C(=O)c3ccc(C)cc3)coc12 (stereo not given) | 95* | HIV RNase H inh-2=63*
O=C(CC1Nc2ccccc2NC1=O)NC1CCCCC1 (stereo not given) | 24
C=CCN(C(=O)CCC(=O)O)C1CC(=O)N(c2ccc(OCCC)cc2)C1=O (stereo not given) | -2
O=C(Cn1c(=O)oc2cc(S(=O)(=O)N3CCCC3)ccc21)Nc1ccc(C(F)(F)F)cc1 | 40
CCCc1cn(S(=O)(=O)c2ccc(OC)cc2OC)nc1N | -2
CN(C)CC(O)COc1cc2ccccc2cc1C(=O)N1CCCCC1 (stereo not given) | 11
COCCSc1ccccc1C(=O)Nc1nnc(COC)s1 | 21
O=C(CSc1nc2cc(S(=O)(=O)N3CCOCC3)ccc2o1)NC1CCCc2ccccc21 (stereo not given) | 85* | HIV RNase H inh-2=?
SMILES | HIV RNase H inh-1 | others
COC(=O)c1ccc2c(c1)N(Cc1nc(-c3cccc(C)c3)oc1C)C(=O)C1CCCN21 (stereo not given) | 71* | HIV RNase H inh-2=67*
CCOc1ccc(S(=O)(=O)NCc2ccc(F)cc2)c2cccnc12 | -8
O=C1CC(Sc2ncccn2)C(=O)N1c1ccccc1C(F)(F)F (stereo not given) | 70* | HIV RNase H inh-2=0
NC(=O)C1CCCN(S(=O)(=O)c2ccc(Br)cc2)C1 (stereo not given) | -6
CC1=C(C(=O)Nc2ccccc2C)C(c2cccnc2)n2nc(CCCO)nc2N1 (stereo not given) | 4
Cc1cc(NC(=O)c2cc(-c3ccco3)on2)n(-c2ccccc2)n1 | 7
O=C(c1ccc(Cl)cc1)N1CCN(c2nc(N3CCCCC3)nc(N3CCCCC3)n2)CC1 | 1
Cc1nc(Cc2nnc(SCc3nc(N)nc(Nc4ccccc4C)n3)o2)cs1 | 1
Cc1onc(-c2ccccc2Cl)c1C(=O)N1CCc2ccccc21 | -16
COc1cccc(OC)c1C(=O)N1CCN(Cc2ccccc2C)CC1 | 4
